Molecules are shown by their SMILES. The campaign covered roughly 68,000 compounds. About 2,700 (4%) showed an effect of 50% or more. Only a selection was taken, and strong results are over-represented in it overall.

This assay relates to Plasmodium berghei. Kind of assay: Screen against P. berghei liver stage (PbLuc), transformed with Luciferase, at 2uM. In kind it is functional, HepG2. The note with it: tested at 2 uM.
Take `CC(C)OCc1ccccc1CNC(=O)C(C)(C)C`: the INHIBITION is reported as -26.08%. The figure for `CC1CCN(CCCNC(=O)C2CCCCC2)CC1` is 1.41%; for `CCn1cnnc1CNC(=O)N1CCN(c2cccs2)CC1` it is 54.85%; for `Cc1c(C(=O)N(C)CC(F)(F)F)nnn1-c1ccccc1Cl` it is -20.76%. On to `Cc1ccc(CNCC2CNc3cc(C)nn3C2)cn1` (stereo not given), for which the INHIBITION is recorded as 4.19%. Under `CC(C)CN1CC[C@H](c2nnc(COc3ccc(F)cc3)o2)C1` stands 10.65%; under `CCOC1COC2(CCN(Cc3ccc4c(c3)OCO4)CC2)C1` (stereo not given), -59.24%. For `CCn1nccc1CNC(=O)C1CCCC1`, the INHIBITION is recorded as -56.08%. The figure for `Cc1nccn1CC1CCCN1S(=O)(=O)Cc1ccccc1` (stereo not given) is 0.26%; for `Cc1cccc(C2(CNC(C)c3nnc(C)o3)CCCC2)c1` (stereo not given) it is 38.96%; for `COc1ccnc(N2CCN(C(=O)c3cscn3)CC2)n1` it is 50.98%. In the case of `CCOCc1nnc(NCc2cccnc2)o1`, the INHIBITION was 54.29%. As to `CC(C)(C)c1nc(CC(=O)Nc2cnccc2O)cs1`, the INHIBITION is recorded as -5.75%. The figure for `CCC(CC)CN1C[C@@H]2OCCN(Cc3cnn(C)c3)[C@@H]2C1` is 56.78%; for `CC(C)[C@H](Nc1nc(C2CCCC2)nc2c1cnn2C)C(N)=O` it is 23.16%; for `c1ccn(Cc2nnc3n2CCCN(Cc2ccoc2)C3)c1` it is 18.31%. The figure for `COCC(=O)N1CC(=O)c2sc(Nc3ccc(F)cc3F)nc2C1` is -0.83%; for `Cc1nc(C)c(CC(=O)N2C[C@H]3CC[C@@H](C2)N(CC2CC2)C3)s1` it is -38.36%; for `CN(Cc1ncc(-c2ccccc2)o1)C1CCCN(c2cccnn2)C1` (stereo not given) it is -4.81%.

Take `CC(C)Cc1cc(NC(=O)c2ccccn2)n(C)n1`: the INHIBITION is given as 7.13%.

On to `Cc1ccc(OC2CCN(S(=O)(=O)N(C)C)CC2)nc1`, for which the INHIBITION was 15.75%. The figure for `Cc1ncsc1CN1Cc2cnn(C)c2C(COCC2CC2)C1` (stereo not given) is 50.17%; for `Nc1cc2c(nn1)CCN(C(=O)CCCC1CCCCC1)C2` it is -33.92%; for `CSc1ccc(C(=O)C2CCCN(C(=O)Cn3cnnn3)C2)cc1` (stereo not given) it is 41.68%. Under `CC(=O)N1CCC2(CC1)CN(CC(C)C)CC21CCNC1=O` (stereo not given) stands 63.35%; under `c1cn(Cc2ccc(N3CCCN(C4CCCC4)CC3)nc2)cn1`, 4.63%; under `Cc1nc(COc2ccc(N(C)S(C)(=O)=O)cc2)sc1C`, -26.08%. Regarding `CCOCCCC(=O)Nc1cccnc1-n1ccnc1C`, the INHIBITION is listed as -12.09%. The figure for `CCc1cc(C(F)(F)F)n2nc(C3CCCN3C(=O)COC)cc2n1` (stereo not given) is 33.56%.

In the case of `NC(=O)NC1(C(=O)N2CCc3c(Cl)cccc3C2)CCCCC1`, the INHIBITION is listed as 42.2%.

These data come from ChEMBL document CHEMBL4513216, “Probing the Open Global Health Chemical Diversity Library for Multistage-Active Starting Points for Next-Generation Antimalarials” (ACS Infect Dis, 2020).
